Data taken from PubChem BioAssay (EPA / NIEHS).
Results filed as inconclusive are left out. Active and inactive are the calls of the source. The calls were made as follows, unless noted: active = hit-call score of the fitted dose curve at least 0.9, where 1 is the maximum; inactive = score below 0.9.

What was measured:
[1] = ATG_TAL_CIS: Attagene CIS-FACTORIAL HepG2 Assay for human TAL Basal Promoter (AID 2282966); conditions: HepG2 Attagene cis-factorial TAL promoter reporter; actives raise or lower the signal;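 also: background control endpoint measuring basal TAL promoter reporter mRNA not a specific factor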
Method in brief: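 After 24 hours of chemical exposure, transfected HepG2 cells yielded RNA that was converted to 6-FAM-labelled, HpaI-digested reporter fragments for capillary electrophoresis. Values derive from bidirectional fitting against DMSO controls.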

[2] = ATG_TGFb_CIS: Attagene CIS-FACTORIAL HepG2 Assay for human Transforming Growth Factor (TGF) (AID 2282967); conditions: HepG2 Attagene CIS TGFb reporter, mRNA transcription; actives raise or lower the signal
Method in brief: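 Multiplexed cis-reporter HepG2 system, 24 h treatment; mRNA induction read by fluorescence after RT-PCR and CE; DMSO negative control, bidirectional curve fitting.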

[3] = target: Estrogen receptor (Homo sapiens) (UniProt P03372); experiment: ATG_ERa_TRANS: Attagene TRANS-FACTORIAL HepG2 Assay for human Estrogen Receptor alpha (ERa) (AID 2282970; active = hit-call score of the fitted dose curve at least 0.9, where 1 is the maximum); conditions: HepG2 Attagene TRANS ERa GAL4 reporter, mRNA
Method in brief: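 Liver-derived HepG2 cells expressing chimeric nuclear receptor-Gal4 proteins from transient transfection were exposed for 24 hours. Gain of reporter mRNA signal versus DMSO, read by capillary electrophoresis of FAM-labelled PCR products, was recorded.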

[4] = target: X-box-binding protein 1 (Homo sapiens) (UniProt P17861); experiment: ATG_Xbp1_CIS: Attagene CIS-FACTORIAL HepG2 Assay for human X-box Binding Protein 1 (XBP1) (AID 2282972); conditions: HepG2 XBP1 cis-element reporter, Attagene multiplex; actives raise or lower the signal
Method in brief: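 Human hepatoma HepG2, cis-element reporter system, 24 h treatment; mRNA quantified by RT-PCR/CE fluorescence; fit relative to DMSO.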

[5] = target: Glucocorticoid receptor (Homo sapiens) (UniProt P04150); experiment: ATG_GR_TRANS: Attagene TRANS-FACTORIAL HepG2 Assay for human Glucocorticoid Receptor (GR) (AID 2282978; active = hit-call score of the fitted dose curve at least 0.9, where 1 is the maximum;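 also: activators score as hits since higher reporter transcript over DMSO is fitted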); conditions: HepG2 Attagene TRANS GR reporter, mRNA transcription
Method in brief: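 Multiplexed TRANS reporter system, HepG2; 24 h exposure; RNA → oligo(dT) RT → reporter-specific PCR → 6-FAM primer extension → HpaI cut → CE fluorescence. Gain-of-signal vs DMSO.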

[6] = ATG_M_06_TRANS: Attagene TRANS-FACTORIAL HepG2 Assay for M06 Transcription Factor (Internal Marker) (AID 2282983; active = hit-call score of the fitted dose curve at least 0.9, where 1 is the maximum); conditions: HepG2 Attagene TRANS M06 internal marker reporter
Method in brief: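 Background control endpoint: reporter mRNA from transiently transfected HepG2 after 24 h dosing, detected by RT-PCR with capillary electrophoresis fluorescence. Analysed for gain versus DMSO.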

[7] = target: Nuclear receptor subfamily 4 group A member 2 (Homo sapiens) (UniProt P43354); experiment: ATG_NURR1_TRANS: Attagene TRANS-FACTORIAL HepG2 Assay for human Nuclear Receptor Related Protein 1 (NURR1) (AID 2282985; active = hit-call score of the fitted dose curve at least 0.9, where 1 is the maximum); conditions: HepG2 Attagene TRANS reporter, mRNA readout
Method in brief: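 Endpoint: reporter mRNA increase relative to DMSO. HepG2 cells transfected with reporter units, treated 24 h; RNA processed by RT-PCR, labelling, HpaI digestion and capillary electrophoresis.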

[8] = target: Transcriptional activator Myb (Homo sapiens) (UniProt P10242); experiment: ATG_Myb_CIS: Attagene CIS-FACTORIAL HepG2 Assay for human Myeloblastosis (Myb) Proto-Oncogene Transcription Factor (AID 2282986); conditions: HepG2 Attagene CIS-FACTORIAL Myb reporter transcription; actives raise or lower the signal
Method in brief: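 Endogenous transcription factor activity at a Myb-responsive cis element is reported in human liver HepG2 cells after 24 h chemical treatment. Reporter mRNA is detected by RT-PCR and capillary electrophoresis fluorescence, with DMSO as baseline.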

[9] = target: Nuclear respiratory factor 1 (Homo sapiens) (UniProt Q16656); experiment: ATG_NRF1_CIS: Attagene CIS-FACTORIAL HepG2 Assay for human Nuclear Respiratory Factor 1 (NRF1) Orphan Gene (AID 2282987); conditions: HepG2 NRF1 cis-element reporter, Attagene multiplex; actives raise or lower the signal
Method in brief: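 Human hepatoma HepG2 cells carrying transfected promoter-regulated reporter units were incubated with test chemicals for 24 h. Reporter transcripts were measured by RT-PCR plus capillary electrophoresis, and endpoints derived by bidirectional fitting with DMSO as baseline.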

[10] = ATG_VDRE_CIS: Attagene CIS-FACTORIAL HepG2 Assay for human Vitamin D Receptor Element (VDRE) (AID 2282968); conditions: HepG2 VDRE cis-reporter transcription, actives raise or lower the signal
Method in brief: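 Compounds were applied for 24 h to HepG2 cells transfected with promoter-regulated reporter units. Total RNA was reverse-transcribed, and reporter amplicons were fluorescently labelled and sized by capillary electrophoresis.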

[11] = target: Oxysterols receptor LXR-beta (Homo sapiens) (UniProt P55055); experiment: ATG_LXRb_TRANS: Attagene TRANS-FACTORIAL HepG2 Assay for human Liver X Receptor beta (LXRb) (AID 2282981; active = hit-call score of the fitted dose curve at least 0.9, where 1 is the maximum); conditions: HepG2 Attagene TRANS GAL4-LXRb reporter, mRNA
Method in brief: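 Multiplexed reporter assay, HepG2, 24 h dosing. Fluorescence of labelled RT-PCR products after capillary electrophoresis gives transcript level; positive fitting direction relative to DMSO.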

[12] = target: Hepatocyte nuclear factor 4-alpha (Homo sapiens) (UniProt P41235); experiment: ATG_HNF4a_TRANS: Attagene TRANS-FACTORIAL HepG2 Assay for human Hepatocyte Nuclear Factor 4 alpha (HNF4a) (AID 2282982; active = hit-call score of the fitted dose curve at least 0.9, where 1 is the maximum); conditions: HepG2 HNF4a transactivation reporter, mRNA readout
Method in brief: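 Endpoint reflects transcriptional activation of a GAL4-UAS reporter by an HNF4a-GAL4 chimera in transfected HepG2 cells, 24 h post-dosing. Fluorescence from RT-PCR products separated by capillary electrophoresis; DMSO baseline.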

[13] = ATG_M_32_TRANS: Attagene TRANS-FACTORIAL HepG2 Assay for M32 Transcription Factor (Internal Marker) (AID 2282984; active = hit-call score of the fitted dose curve at least 0.9, where 1 is the maximum;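 also: transcript level of a background control reporter unit measured by RT-PCR and capillary electrophoresis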); conditions: HepG2 Attagene TRANS M32 internal marker reporter
Method in brief: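 Internal-marker readout from a multiplexed transcription reporter panel. HepG2 cells were transfected with GAL4-UAS reporter units, treated 24 hours, and reporter transcript levels determined by fluorescence after RT-PCR and capillary separation.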

[14] = ATG_GAL4_TRANS: Attagene TRANS-FACTORIAL HepG2 Assay for GAL4 (Internal Marker) (AID 2282976; active = hit-call score of the fitted dose curve at least 0.9, where 1 is the maximum); conditions: HepG2 Attagene TRANS GAL4 internal marker reporter
Method in brief: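 First, HepG2 cells were transfected with reporter units under GAL4-UAS control. Next, they were treated with chemical for 24 h. Finally, RNA was reverse-transcribed, PCR-amplified, FAM-labelled and resolved by capillary electrophoresis, with induction scored against DMSO.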

[15] = target: Bile acid receptor (Homo sapiens) (UniProt Q96RI1); experiment: ATG_FXR_TRANS: Attagene TRANS-FACTORIAL HepG2 Assay for Farnesoid X Receptor (FXR) (AID 2282979; active = hit-call score of the fitted dose curve at least 0.9, where 1 is the maximum;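 also: hits raise reporter mRNA above DMSO so AC50 marks FXR activation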); conditions: HepG2 Attagene TRANS FXR-GAL4 reporter transcription
Method in brief: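 Transient transfection of HepG2 with multiplexed GAL4-UAS reporter units; exogenous FXR-GAL4 chimera. Dose 24 h → TriZol RNA → oligo(dT) RT → PCR, 6-FAM primer extension, HpaI cut → CE. Gain vs DMSO.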

[16] = target: Steroid hormone receptor ERR1 (Homo sapiens) (UniProt P11474); experiment: ATG_ERRa_TRANS: Attagene TRANS-FACTORIAL HepG2 Assay for human Estrogen-Related Receptor alpha (ERRa) (AID 2282971; active = hit-call score of the fitted dose curve at least 0.9, where 1 is the maximum); conditions: HepG2 Attagene TRANS reporter, ERRa transactivation
Method in brief: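 Reporter transcript induction was quantified by RT-PCR and capillary electrophoresis of FAM-labelled, HpaI-cut products after 24 h treatment of HepG2 cells carrying transiently transfected GAL4-UAS reporter units and an exogenous ERRa-Gal4 fusion; activity scored as increase over DMSO.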

[17] = ATG_M_19_TRANS: Attagene TRANS-FACTORIAL HepG2 Assay for M19 Transcription Factor (Internal Marker) (AID 2282974; active = hit-call score of the fitted dose curve at least 0.9, where 1 is the maximum); conditions: HepG2 Attagene TRANS-FACTORIAL M19 internal marker reporter
Method in brief: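 After transfection of HepG2 with GAL4-UAS-driven reporter constructs, cells are dosed for 24 h. Total RNA is reverse-transcribed, reporter sequences PCR-amplified and labelled, then HpaI-digested and sized by capillary electrophoresis.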

[18] = target: Oxysterols receptor LXR-alpha (Homo sapiens) (UniProt Q13133); experiment: ATG_LXRa_TRANS: Attagene TRANS-FACTORIAL HepG2 Assay for human Liver X Receptor alpha (LXRa) (AID 2282980; active = hit-call score of the fitted dose curve at least 0.9, where 1 is the maximum); conditions: HepG2 Attagene TRANS reporter, LXRa transactivation
Method in brief: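 Transfect HepG2 with GAL4-UAS multiplex reporter constructs (TRANS format, chimeric receptor-GAL4); treat 24 h; extract RNA, reverse-transcribe, PCR-amplify, FAM-label, HpaI-digest; resolve fragments by capillary electrophoresis. Upward response vs DMSO.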

Measured: outcome

Chain of Glucocorticoid receptor (Homo sapiens) (P04150 whole entry, looked up): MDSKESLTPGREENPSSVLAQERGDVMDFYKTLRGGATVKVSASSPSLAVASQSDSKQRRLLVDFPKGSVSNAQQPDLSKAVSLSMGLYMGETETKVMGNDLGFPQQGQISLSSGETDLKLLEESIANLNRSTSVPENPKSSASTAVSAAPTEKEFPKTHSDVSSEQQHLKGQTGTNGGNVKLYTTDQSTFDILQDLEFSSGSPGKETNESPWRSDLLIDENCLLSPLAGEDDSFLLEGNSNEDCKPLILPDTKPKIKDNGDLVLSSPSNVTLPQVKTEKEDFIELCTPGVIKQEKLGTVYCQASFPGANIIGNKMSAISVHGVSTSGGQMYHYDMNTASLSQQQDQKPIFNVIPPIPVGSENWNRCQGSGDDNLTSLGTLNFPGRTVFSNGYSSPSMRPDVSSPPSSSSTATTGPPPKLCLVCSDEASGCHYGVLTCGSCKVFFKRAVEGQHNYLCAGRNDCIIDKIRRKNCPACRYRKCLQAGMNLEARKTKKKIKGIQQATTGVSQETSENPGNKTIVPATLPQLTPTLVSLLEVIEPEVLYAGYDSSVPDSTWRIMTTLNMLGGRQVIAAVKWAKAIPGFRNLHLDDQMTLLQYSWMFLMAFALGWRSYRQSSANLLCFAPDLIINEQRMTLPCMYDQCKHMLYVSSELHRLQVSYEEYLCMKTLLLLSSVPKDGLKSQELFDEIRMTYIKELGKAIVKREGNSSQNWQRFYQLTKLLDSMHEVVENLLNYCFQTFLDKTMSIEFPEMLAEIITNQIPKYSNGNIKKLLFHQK
Chain of X-box-binding protein 1 (Homo sapiens) (P17861 whole entry, looked up): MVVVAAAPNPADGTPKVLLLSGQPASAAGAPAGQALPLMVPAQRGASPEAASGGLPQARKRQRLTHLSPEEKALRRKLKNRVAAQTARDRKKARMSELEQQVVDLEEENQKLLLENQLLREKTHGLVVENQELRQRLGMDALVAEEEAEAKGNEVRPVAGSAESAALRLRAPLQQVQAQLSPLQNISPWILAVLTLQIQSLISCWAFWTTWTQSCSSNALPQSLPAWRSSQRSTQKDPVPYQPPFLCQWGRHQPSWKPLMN
Chain of Estrogen receptor (Homo sapiens) (P03372 whole entry, looked up, the tested form may be a part): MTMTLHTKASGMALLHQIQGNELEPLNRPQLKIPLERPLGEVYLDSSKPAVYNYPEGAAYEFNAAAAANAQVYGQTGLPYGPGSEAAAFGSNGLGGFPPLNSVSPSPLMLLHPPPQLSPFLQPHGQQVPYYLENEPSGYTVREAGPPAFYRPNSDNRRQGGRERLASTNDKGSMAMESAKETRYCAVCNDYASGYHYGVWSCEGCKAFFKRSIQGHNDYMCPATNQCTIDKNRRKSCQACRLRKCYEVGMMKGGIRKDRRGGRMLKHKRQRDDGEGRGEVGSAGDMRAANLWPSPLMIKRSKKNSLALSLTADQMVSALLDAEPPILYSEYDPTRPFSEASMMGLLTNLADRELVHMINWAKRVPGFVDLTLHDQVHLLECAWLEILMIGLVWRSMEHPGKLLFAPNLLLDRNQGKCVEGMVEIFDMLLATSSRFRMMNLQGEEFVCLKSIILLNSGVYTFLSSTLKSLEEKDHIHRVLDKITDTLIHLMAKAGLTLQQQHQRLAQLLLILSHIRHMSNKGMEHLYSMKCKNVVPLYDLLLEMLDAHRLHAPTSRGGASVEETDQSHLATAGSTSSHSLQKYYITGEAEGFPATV
Chain of Nuclear respiratory factor 1 (Homo sapiens) (Q16656 whole entry, looked up): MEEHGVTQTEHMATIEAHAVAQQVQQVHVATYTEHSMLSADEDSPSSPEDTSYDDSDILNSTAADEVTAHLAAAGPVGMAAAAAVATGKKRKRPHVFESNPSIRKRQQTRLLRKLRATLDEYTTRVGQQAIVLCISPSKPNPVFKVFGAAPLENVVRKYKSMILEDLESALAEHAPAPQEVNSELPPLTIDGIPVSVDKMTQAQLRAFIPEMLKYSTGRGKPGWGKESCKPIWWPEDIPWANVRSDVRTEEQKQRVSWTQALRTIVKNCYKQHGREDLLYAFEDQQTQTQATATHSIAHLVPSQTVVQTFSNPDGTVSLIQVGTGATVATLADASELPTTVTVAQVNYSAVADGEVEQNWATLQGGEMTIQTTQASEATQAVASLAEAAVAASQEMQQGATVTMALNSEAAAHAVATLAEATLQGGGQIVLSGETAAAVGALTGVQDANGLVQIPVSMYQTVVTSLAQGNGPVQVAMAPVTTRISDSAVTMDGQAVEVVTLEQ
Chain of Transcriptional activator Myb (Homo sapiens) (P10242 whole entry, looked up): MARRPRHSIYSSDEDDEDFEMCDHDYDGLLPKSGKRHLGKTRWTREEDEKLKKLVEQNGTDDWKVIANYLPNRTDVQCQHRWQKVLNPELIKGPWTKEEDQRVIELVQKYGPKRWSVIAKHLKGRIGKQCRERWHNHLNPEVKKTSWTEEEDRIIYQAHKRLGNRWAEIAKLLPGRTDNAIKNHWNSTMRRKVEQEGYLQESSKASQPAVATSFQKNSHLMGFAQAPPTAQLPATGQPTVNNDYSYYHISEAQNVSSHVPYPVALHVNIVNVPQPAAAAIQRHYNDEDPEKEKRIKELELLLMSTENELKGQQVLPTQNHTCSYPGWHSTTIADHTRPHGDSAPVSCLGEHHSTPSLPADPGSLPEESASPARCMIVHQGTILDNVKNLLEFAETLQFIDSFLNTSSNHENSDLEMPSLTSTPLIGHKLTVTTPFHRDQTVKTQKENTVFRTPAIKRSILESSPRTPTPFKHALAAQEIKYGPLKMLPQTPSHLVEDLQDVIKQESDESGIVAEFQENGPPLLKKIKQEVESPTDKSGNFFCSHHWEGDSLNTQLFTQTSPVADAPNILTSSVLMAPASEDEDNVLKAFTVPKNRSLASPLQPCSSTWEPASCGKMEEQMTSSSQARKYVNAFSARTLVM
Chain of Nuclear receptor subfamily 4 group A member 2 (Homo sapiens) (P43354 whole entry, looked up): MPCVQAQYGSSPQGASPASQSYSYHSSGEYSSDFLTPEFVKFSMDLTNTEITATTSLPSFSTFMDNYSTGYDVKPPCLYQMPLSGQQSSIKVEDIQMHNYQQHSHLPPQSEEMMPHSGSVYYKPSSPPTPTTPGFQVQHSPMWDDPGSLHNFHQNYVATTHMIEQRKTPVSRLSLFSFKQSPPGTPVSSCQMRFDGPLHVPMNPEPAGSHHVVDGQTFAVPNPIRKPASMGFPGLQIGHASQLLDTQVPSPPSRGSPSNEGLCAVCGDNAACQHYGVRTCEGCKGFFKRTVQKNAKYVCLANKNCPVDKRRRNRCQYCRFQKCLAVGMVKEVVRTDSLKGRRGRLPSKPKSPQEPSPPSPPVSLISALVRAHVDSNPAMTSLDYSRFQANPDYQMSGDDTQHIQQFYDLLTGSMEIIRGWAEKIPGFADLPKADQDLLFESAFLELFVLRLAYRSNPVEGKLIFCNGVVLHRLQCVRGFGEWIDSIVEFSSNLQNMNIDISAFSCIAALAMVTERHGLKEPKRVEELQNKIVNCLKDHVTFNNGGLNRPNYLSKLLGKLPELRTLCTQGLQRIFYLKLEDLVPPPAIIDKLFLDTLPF
Chain of Hepatocyte nuclear factor 4-alpha (Homo sapiens) (P41235 whole entry, looked up, the tested form may be a part): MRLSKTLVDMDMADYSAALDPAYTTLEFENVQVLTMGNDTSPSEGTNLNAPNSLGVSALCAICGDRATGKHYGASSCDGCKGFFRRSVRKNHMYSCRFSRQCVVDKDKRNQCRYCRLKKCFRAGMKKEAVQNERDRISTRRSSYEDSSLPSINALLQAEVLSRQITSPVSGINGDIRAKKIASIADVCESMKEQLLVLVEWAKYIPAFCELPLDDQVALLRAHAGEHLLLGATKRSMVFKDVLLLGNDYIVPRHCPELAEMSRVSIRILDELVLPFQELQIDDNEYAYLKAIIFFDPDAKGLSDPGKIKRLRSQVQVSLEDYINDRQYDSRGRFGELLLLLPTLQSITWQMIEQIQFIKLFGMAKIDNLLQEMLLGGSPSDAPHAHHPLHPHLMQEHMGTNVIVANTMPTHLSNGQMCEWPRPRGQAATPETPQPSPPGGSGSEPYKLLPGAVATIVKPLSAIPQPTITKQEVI
Chain of Bile acid receptor (Homo sapiens) (Q96RI1 whole entry, looked up, the tested form may be a part): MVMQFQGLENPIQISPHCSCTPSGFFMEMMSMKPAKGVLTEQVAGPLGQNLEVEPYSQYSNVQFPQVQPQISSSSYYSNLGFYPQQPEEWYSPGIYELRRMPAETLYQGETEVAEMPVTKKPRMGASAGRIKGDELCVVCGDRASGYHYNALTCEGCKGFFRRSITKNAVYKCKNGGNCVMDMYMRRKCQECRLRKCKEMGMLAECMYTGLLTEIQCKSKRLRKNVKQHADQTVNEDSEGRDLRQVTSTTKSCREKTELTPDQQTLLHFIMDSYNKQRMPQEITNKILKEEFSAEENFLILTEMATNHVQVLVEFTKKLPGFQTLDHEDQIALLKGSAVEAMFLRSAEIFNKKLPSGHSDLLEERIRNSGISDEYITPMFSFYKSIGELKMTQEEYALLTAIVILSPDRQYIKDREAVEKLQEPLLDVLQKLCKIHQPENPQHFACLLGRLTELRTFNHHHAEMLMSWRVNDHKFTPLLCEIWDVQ
Chain of Oxysterols receptor LXR-beta (Homo sapiens) (P55055 whole entry, looked up, the tested form may be a part): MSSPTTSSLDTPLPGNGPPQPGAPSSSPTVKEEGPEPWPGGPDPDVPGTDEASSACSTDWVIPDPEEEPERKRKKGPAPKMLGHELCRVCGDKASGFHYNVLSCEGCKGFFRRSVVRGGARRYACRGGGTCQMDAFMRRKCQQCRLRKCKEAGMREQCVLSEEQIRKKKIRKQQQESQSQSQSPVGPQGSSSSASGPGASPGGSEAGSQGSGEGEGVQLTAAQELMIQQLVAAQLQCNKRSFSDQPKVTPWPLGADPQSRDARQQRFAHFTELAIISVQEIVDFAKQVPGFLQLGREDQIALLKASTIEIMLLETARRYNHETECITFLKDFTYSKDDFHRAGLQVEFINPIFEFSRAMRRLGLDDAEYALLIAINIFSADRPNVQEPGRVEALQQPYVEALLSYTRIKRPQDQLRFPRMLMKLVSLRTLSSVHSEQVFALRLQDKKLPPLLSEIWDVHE

O=c1[nH]c(=O)c2[nH]c(=O)[nH]c2[nH]1
inactive: [1] | [2] | [3] | [4] | [5] | [6] | [7] | [8] | [9]

NC(CO)(CO)CO
inactive: [1] | [2] | [10] | [4] | [5] | [11] | [12] | [6] | [13] | [7] | [8] | [9]

CC(=O)c1ccc[nH]1
inactive: [1] | [2] | [3] | [4] | [14] | [5] | [15] | [11] | [8] | [9]

O=C1CC2CC1C1CCCC21 (stereo not drawn)
inactive: [1] | [2] | [3] | [16] | [4] | [17] | [14] | [5] | [13] | [8] | [9]

O=C1C=CC(=O)O1
inactive: [1] | [2] | [10] | [4] | [15] | [18] | [12] | [6] | [13] | [8] | [9]
